# From PubChem BioAssay (NCI)
# Compounds without any hit were thinned out: in the full panel of roughly 83,000, 20% have a hit.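 For each line, cells grew in 96-well plates with the test compound present at a single concentration for 48 hours.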 The source made the active and inactive calls. How the source made its calls: active means growth percent below 10; inactive means the rest.
# System: MCF7 breast
# Experiment: NCI-60 one-dose screen, 48 h (100 = growth as untreated, 0 = no growth, -100 = all killed)
# Conditions: 10 µM
row,Compound,growth
1,COc1ccc(-c2nc(-c3nc4ccc(Cl)cc4[nH]3)c3ccccn23)cc1,41.5% (inactive)
2,O=C(O)c1ccc(P(=O)(O)O)c([N+](=O)[O-])c1,99.3% (inactive)
3,COc1ccc2c(c1)N(CCO)C1=C(C(=O)OC1)C2c1ccc(OC)c(OC)c1 (stereo not drawn),27.3% (inactive)
4,CC(=O)O[C@]1(C)CC[C@H]2[C@H](CNCCc3ccc(Cl)cc3)C(=O)O[C@@H]2C2=C(C)C(=O)C[C@H]21,68.4% (inactive)
5,COc1ccc(Cl)cc1-n1nnc(-c2nc3ccccc3[nH]2)c1N,94.3% (inactive)
6,O=C1/C(=C\c2ccc(F)cc2)CN(C(=O)c2ccccc2)C/C1=C\c1ccc(F)cc1,1.32% (active)
7,CCC(=O)N1C/C(=C/c2ccc(Cl)cc2)C(=O)/C(=C/c2ccc(Cl)cc2)C1,-77.9% (active)
8,COc1cc(C2CC(c3ccc(Nc4ccnc5cc(Cl)ccc45)cc3)=NN2c2ccc(Cl)cc2)cc(OC)c1OC (stereo not drawn),29.4% (inactive)
9,COc1cc(NC(=O)CCSc2nc3ccc(C)cc3c(=O)n2Cc2ccccc2)cc(OC)c1OC,77.6% (inactive)
10,COc1cc(Nc2ncnc(Nc3ccc4c(n3)NC(=O)C(C)(C)O4)n2)cc(OC)c1OC,21.9% (inactive)
11,C[C@@H]1C=C2C(=O)O[C@@H]3CC[C@H](C1)[C@]23O,36.8% (inactive)
12,N#CCCN1C/C(=C/c2ccc(Cl)cc2)C(=O)/C(=C/c2ccc(Cl)cc2)C1,-10.2% (active)
13,Cc1[nH]nc2c1C(c1cnn(C)c1)C(C#N)=C(N)O2 (stereo not drawn),98% (inactive)
14,O=C(Nc1nc2ccc(F)cc2s1)c1cc(-c2ccc(F)cc2)n2nc(-c3ccccc3)cc2n1,80.6% (inactive)
15,COc1ccc(-c2nc(-c3nc4cc(Cl)c(Cl)cc4[nH]3)c3ccccn23)cc1,69.6% (inactive)
16,Cc1ccc(CC#N)cc1C,104% (inactive)
17,O=C1/C(=C\c2ccc(Cl)cc2)CN(C(=S)Nc2ccccc2)C/C1=C\c1ccc(Cl)cc1,-83.9% (active)
18,C#Cc1ccc(-n2c(/C=C/c3ccc4ccccc4n3)nc3ncccc3c2=O)cc1,6.42% (active)
19,N#CCCN1C/C(=C/c2ccccc2)C(=O)/C(=C/c2ccccc2)C1,-12% (active)
20,CCC(=O)N1C/C(=C/c2ccc(OC)cc2)C(=O)/C(=C/c2ccc(OC)cc2)C1,-4.78% (active)

row,Compound,growth
1,Cc1ccc(C)c(C(O)(c2cc(C)ccc2C)C2(O)CCCCC2)c1,97.6% (inactive)
2,O=C1/C(=C\c2ccc(F)cc2)CN(C(=O)c2ccc([N+](=O)[O-])cc2)C/C1=C\c1ccc(F)cc1,-9.52% (active)
3,CC(=O)OCc1cc(-c2nc3ccccc3[nH]c2=O)nn1-c1ccc(Cl)cc1,85.9% (inactive)
4,O=C1/C(=C\c2ccc(Cl)cc2)CN(C(=O)c2ccccc2)C/C1=C\c1ccc(Cl)cc1,2.9% (active)
5,CC(C)(C)c1cc(Br)cc(C(C)(C)C)c1O,99% (inactive)
6,C#Cc1ccc(-n2c(/C=C/c3ccc(C(F)(F)F)cc3)nc3ncccc3c2=O)cc1,14.9% (inactive)
7,CC/C(=C(/c1ccc(OCCN(C)C)cc1)c1ccc(OC(=O)CCCCC(=O)c2c(C)[nH]c(/C=C3\N=C(c4ccc[nH]4)C=C3OC)c2C)cc1)c1ccccc1,-22% (active)
8,CSc1nn(-c2ccccc2)c2ncnc(Oc3ccccc3)c12,107% (inactive)
9,COc1cc(/C=C\c2cc(OC)c(OC)c(OC)c2)cc(NS(=O)(=O)c2ccc(Cl)cc2)c1OC,26.5% (inactive)
10,COc1ccc(/C=C2/CN(CCC#N)C/C(=C\c3ccc(OC)cc3)C2=O)cc1,10.4% (inactive)
11,c1ccc(CP(Cc2ccccc2)c2ccccc2)cc1,96.7% (inactive)
12,COc1ccc(-c2nc(-c3nc4cc(Cl)c(F)cc4[nH]3)c3ccccn23)cc1,58.1% (inactive)
13,Cc1nc2ccccc2c(N)c1-c1cc(C)c2c(C)nc3ccccc3c2n1,31.2% (inactive)
14,CC1(C)CCC(=NNC(N)=S)CC1,99.4% (inactive)
15,Nc1nc(Nc2ccccc2)n[nH]1,95.8% (inactive)
16,CCOC(=O)N1C/C(=C/c2ccc(OC)cc2)C(=O)/C(=C/c2ccc(OC)cc2)C1,-5.59% (active)
17,CC(=O)n1c(-c2ccc(Cl)c(Cl)c2)cn(-c2ccc(Cl)cc2)c1=O,21.9% (inactive)
18,N=C(N)c1ccc(-c2ccc(-c3ccco3)o2)cc1,42.8% (inactive)
19,COc1ccc(/C=C/C(C)=N/OCC(=O)O)cc1,100% (inactive)

# System: HCT-116 colon
# Experiment: as above
# Conditions: 10 µM
row,Compound,growth
1,COc1ccc(-c2nc(-c3nc4ccc(Cl)cc4[nH]3)c3ccccn23)cc1,4.9% (active)
2,O=C(O)c1ccc(P(=O)(O)O)c([N+](=O)[O-])c1,113% (inactive)
3,COc1ccc2c(c1)N(CCO)C1=C(C(=O)OC1)C2c1ccc(OC)c(OC)c1 (stereo not drawn),26.7% (inactive)
4,CC(=O)O[C@]1(C)CC[C@H]2[C@H](CNCCc3ccc(Cl)cc3)C(=O)O[C@@H]2C2=C(C)C(=O)C[C@H]21,83.9% (inactive)
5,COc1ccc(Cl)cc1-n1nnc(-c2nc3ccccc3[nH]2)c1N,55.4% (inactive)
6,O=C1/C(=C\c2ccc(F)cc2)CN(C(=O)c2ccccc2)C/C1=C\c1ccc(F)cc1,-55.3% (active)
7,CCC(=O)N1C/C(=C/c2ccc(Cl)cc2)C(=O)/C(=C/c2ccc(Cl)cc2)C1,-85.4% (active)
8,COc1cc(C2CC(c3ccc(Nc4ccnc5cc(Cl)ccc45)cc3)=NN2c2ccc(Cl)cc2)cc(OC)c1OC (stereo not drawn),46.6% (inactive)
9,COc1cc(NC(=O)CCSc2nc3ccc(C)cc3c(=O)n2Cc2ccccc2)cc(OC)c1OC,35% (inactive)
10,COc1cc(Nc2ncnc(Nc3ccc4c(n3)NC(=O)C(C)(C)O4)n2)cc(OC)c1OC,24.2% (inactive)
11,C[C@@H]1C=C2C(=O)O[C@@H]3CC[C@H](C1)[C@]23O,48.7% (inactive)
12,N#CCCN1C/C(=C/c2ccc(Cl)cc2)C(=O)/C(=C/c2ccc(Cl)cc2)C1,-54.5% (active)
13,Cc1[nH]nc2c1C(c1cnn(C)c1)C(C#N)=C(N)O2 (stereo not drawn),104% (inactive)
14,O=C(Nc1nc2ccc(F)cc2s1)c1cc(-c2ccc(F)cc2)n2nc(-c3ccccc3)cc2n1,79.1% (inactive)
15,COc1ccc(-c2nc(-c3nc4cc(Cl)c(Cl)cc4[nH]3)c3ccccn23)cc1,24.8% (inactive)
16,Cc1ccc(CC#N)cc1C,93% (inactive)
17,O=C1/C(=C\c2ccc(Cl)cc2)CN(C(=S)Nc2ccccc2)C/C1=C\c1ccc(Cl)cc1,-62.8% (active)
18,C#Cc1ccc(-n2c(/C=C/c3ccc4ccccc4n3)nc3ncccc3c2=O)cc1,-25% (active)
19,N#CCCN1C/C(=C/c2ccccc2)C(=O)/C(=C/c2ccccc2)C1,-81.7% (active)
20,CCC(=O)N1C/C(=C/c2ccc(OC)cc2)C(=O)/C(=C/c2ccc(OC)cc2)C1,-70.8% (active)

row,Compound,growth
1,Cc1ccc(C)c(C(O)(c2cc(C)ccc2C)C2(O)CCCCC2)c1,90.5% (inactive)
2,O=C1/C(=C\c2ccc(F)cc2)CN(C(=O)c2ccc([N+](=O)[O-])cc2)C/C1=C\c1ccc(F)cc1,-72.7% (active)
3,CC(=O)OCc1cc(-c2nc3ccccc3[nH]c2=O)nn1-c1ccc(Cl)cc1,100% (inactive)
4,O=C1/C(=C\c2ccc(Cl)cc2)CN(C(=O)c2ccccc2)C/C1=C\c1ccc(Cl)cc1,-48.2% (active)
5,CC(C)(C)c1cc(Br)cc(C(C)(C)C)c1O,104% (inactive)
6,C#Cc1ccc(-n2c(/C=C/c3ccc(C(F)(F)F)cc3)nc3ncccc3c2=O)cc1,1.75% (active)
7,CC/C(=C(/c1ccc(OCCN(C)C)cc1)c1ccc(OC(=O)CCCCC(=O)c2c(C)[nH]c(/C=C3\N=C(c4ccc[nH]4)C=C3OC)c2C)cc1)c1ccccc1,48.3% (inactive)
8,CSc1nn(-c2ccccc2)c2ncnc(Oc3ccccc3)c12,85.4% (inactive)
9,COc1cc(/C=C\c2cc(OC)c(OC)c(OC)c2)cc(NS(=O)(=O)c2ccc(Cl)cc2)c1OC,14.7% (inactive)
10,COc1ccc(/C=C2/CN(CCC#N)C/C(=C\c3ccc(OC)cc3)C2=O)cc1,-68.2% (active)
11,c1ccc(CP(Cc2ccccc2)c2ccccc2)cc1,100% (inactive)
12,COc1ccc(-c2nc(-c3nc4cc(Cl)c(F)cc4[nH]3)c3ccccn23)cc1,71.4% (inactive)
13,Cc1nc2ccccc2c(N)c1-c1cc(C)c2c(C)nc3ccccc3c2n1,-82.1% (active)
14,CC1(C)CCC(=NNC(N)=S)CC1,94.6% (inactive)
15,Nc1nc(Nc2ccccc2)n[nH]1,97.7% (inactive)
16,CCOC(=O)N1C/C(=C/c2ccc(OC)cc2)C(=O)/C(=C/c2ccc(OC)cc2)C1,-82.8% (active)
17,CC(=O)n1c(-c2ccc(Cl)c(Cl)c2)cn(-c2ccc(Cl)cc2)c1=O,17.8% (inactive)
18,N=C(N)c1ccc(-c2ccc(-c3ccco3)o2)cc1,42.5% (inactive)
19,COc1ccc(/C=C/C(C)=N/OCC(=O)O)cc1,96.9% (inactive)
